Experimental findings from PubChem BioAssay AID1508601 (ICCB-Longwood Screening Facility, Harvard Medical School, 2020) are described below.

Test [1] can be described thus: nuclear p53 accumulation, HPV+ cells – imaging, p53-positive nuclei imaging, 24 h, 48 h (AID 1508601). To be noted: 24/48 h.
Test [2] has as its target Cellular tumor antigen p53 (Homo sapiens) (UniProt P04637). Described as above. The settings on record: 24/48 h, stronger effect = higher value.
[3] abbreviates: measured here: cell number at 24 h, Library stock concentration: 80 uM.
Where [4] appears, read: measured here: cell number at 24 h, Library stock concentration: 400 uM.
Setting [5] is: measured here: cell number at 24 h, Library stock concentration: 2 mM.
[6] abbreviates: measured here: cell number at 24 h, Library stock concentration: 3.33 mM.
Setting [7] is: measured here: cell number at 24 h, Library stock concentration: 10 mM.
[8] abbreviates: measured here: cell number at 48 h, Library stock concentration: 80 uM.
Setting [9] is: measured here: cell number at 48 h, Library stock concentration: 400 uM.
[10] abbreviates: measured here: cell number at 48 h, Library stock concentration: 2 mM.
The mark [11] stands for this setting: measured here: cell number at 48 h, Library stock concentration: 3.33 mM.
Setting [12] is: measured here: cell number at 48 h, Library stock concentration: 10 mM.
Setting [13] is: Library stock concentration: 80 uM.
Where [14] appears, read: Library stock concentration: 400 uM.
[15] abbreviates: Library stock concentration: 2 mM.
The mark [16] stands for this setting: Library stock concentration: 3.33 mM.
Setting [17] is: Library stock concentration: 10 mM.
The mark [18] stands for this setting: measured here: p53 positive nuclei at 24 h, Library stock concentration: 80 uM.
[19] abbreviates: measured here: p53 positive nuclei at 24 h, Library stock concentration: 400 uM.
Where [20] appears, read: measured here: p53 positive nuclei at 24 h, Library stock concentration: 2 mM.
Setting [21] is: measured here: p53 positive nuclei at 24 h, Library stock concentration: 3.33 mM.
Where [22] appears, read: measured here: p53 positive nuclei at 24 h, Library stock concentration: 10 mM.

Structures are written as SMILES. Values joined by “and” are separate entries in the source; they are usually repeats but may differ in a detail not shown here. Equal values may be shown once. The campaign covered roughly 5,700 compounds. About 85 (1%) were called active. Cut-off read from the data, not from the text of the source: active = p53-positive nuclei above about 36% (passing the limit was not always enough); inactive = the rest. Shown is part of a subset that was picked to be rich in actives.

Chain of Cellular tumor antigen p53 (Homo sapiens) (P04637 whole entry, looked up): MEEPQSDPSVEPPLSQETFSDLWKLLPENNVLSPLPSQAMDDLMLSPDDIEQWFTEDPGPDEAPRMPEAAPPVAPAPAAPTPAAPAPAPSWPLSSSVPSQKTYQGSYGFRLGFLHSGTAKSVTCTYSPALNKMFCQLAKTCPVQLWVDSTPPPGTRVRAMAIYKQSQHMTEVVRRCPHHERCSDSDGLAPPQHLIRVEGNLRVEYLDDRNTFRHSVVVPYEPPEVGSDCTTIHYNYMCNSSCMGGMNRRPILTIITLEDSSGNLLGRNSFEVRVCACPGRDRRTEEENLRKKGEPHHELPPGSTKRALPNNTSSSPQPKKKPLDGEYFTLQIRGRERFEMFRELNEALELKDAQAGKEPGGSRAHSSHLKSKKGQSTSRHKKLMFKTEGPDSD

As to `CC(C)CC(=O)Nc1n[nH]c2c1CN(C(=O)C1CCN(C)CC1)C2(C)C`, the nuclei count, normalised in test [1] (setting [3]) came out at 90.1%; in test [1] (setting [4]) it was 79.8%; in test [1] (setting [5]), 61%; in test [1] (setting [6]), 45.9%; in test [1] (setting [7]), 39.3%; in test [1] (setting [8]), 91.5%. The nuclei count, normalised came to 71.9% in test [1] (setting [9]), 44.9% in test [1] (setting [10]), 31.6% in test [1] (setting [11]) and 23.2% in test [1] (setting [12]). The p53-positive nuclei, normalised in test [2] (setting [13]) was -0.0742% (inactive); in test [2] (setting [14]), 0.409% (inactive); in test [2] (setting [15]), 5.57% (inactive); in test [2] (setting [16]), 45.4% (inactive); in test [2] (setting [17]), 3.79% (inactive); in test [2] (setting [18]), -0.129%. In addition, the p53-positive nuclei, normalised worked out at 0.453% in test [2] (setting [19]), 0.779% in test [2] (setting [20]), 13.5% in test [2] (setting [21]) and 0.472% in test [2] (setting [22]).
For the compound `Cc1nc(Nc2n[nH]c3c2CN(C(=O)NC(CN(C)C)c2ccccc2)C3(C)C)c2sccc2n1` (centres undefined), the nuclei count, normalised in test [1] (measured here: cell number at 24 h, Library stock concentration: 46 uM) is 105%; in test [1] (setting [3]), 95.1%; in test [1] (measured here: cell number at 24 h, Library stock concentration: 278 uM), 96.3%; in test [1] (setting [4]), 85.6%; in test [1] (measured here: cell number at 24 h, Library stock concentration: 1.67 mM), 75.5%; in test [1] (setting [5]), 66.2%. Further, the nuclei count, normalised in test [1] (setting [6]) is 47.2%; in test [1] (setting [7]) it was 45.2% and 45.1%; in test [1] (measured here: cell number at 48 h, Library stock concentration: 46 uM), 108%; in test [1] (setting [8]), 96.4%; in test [1] (measured here: cell number at 48 h, Library stock concentration: 278 uM), 99.1%; in test [1] (setting [9]), 92.2%. In addition, the nuclei count, normalised in test [1] (measured here: cell number at 48 h, Library stock concentration: 1.67 mM) is 72.1%; in test [1] (setting [10]), 63.4%; in test [1] (setting [11]), 37.3%; in test [1] (setting [12]), 32.4% and 35.1%. Besides, the p53-positive nuclei, normalised in test [2] (Library stock concentration: 46 uM) was -0.184% (inactive); in test [2] (setting [13]), -0.159% (inactive); in test [2] (Library stock concentration: 278 uM) it was -0.101% (inactive); in test [2] (setting [14]), -0.117% (inactive); in test [2] (Library stock concentration: 1.67 mM), 0.691% (inactive); in test [2] (setting [15]) it was 2.71% (inactive). The p53-positive nuclei, normalised in test [2] (setting [16]) was 69.1% (active); in test [2] (setting [17]), 18.9% (inactive) and 1.61% (inactive); in test [2] (measured here: p53 positive nuclei at 24 h, Library stock concentration: 46 uM), 0.116%; in test [2] (setting [18]) it was -0.151%; in test [2] (measured here: p53 positive nuclei at 24 h, Library stock concentration: 278 uM), -0.0682%; in test [2] (setting [19]) it was 0.0839%. Moreover, the p53-positive nuclei, normalised is 1.31% in test [2] (measured here: p53 positive nuclei at 24 h, Library stock concentration: 1.67 mM); 2.05% in test [2] (setting [20]); 6.89% in test [2] (setting [21]); 1.74% and 0.752% in test [2] (setting [22]).
On to `CCC(=O)O[C@@]1(C(=O)CCl)C(C)C[C@H]2[C@@H]3CC(F)C4=CC(=O)C=C[C@]4(C)[C@]3(F)C(O)C[C@@]21C` (some centres undefined), for which the nuclei count, normalised in test [1] (setting [6]) was 104%; in test [1] (setting [11]) it was 97.5%. In addition, the p53-positive nuclei, normalised was -0.166% (inactive) in test [2] (setting [16]) and -0.278% in test [2] (setting [21]).
In the case of `CCCCCOC(=O)Nc1nc(=O)n(C2OC(C)C(O)C2O)cc1F` (centres undefined), the nuclei count, normalised in test [1] (setting [6]) is 99.3%; in test [1] (setting [11]) it was 102%. Further, the figures for the p53-positive nuclei, normalised in test [2] (setting [16]) and in test [2] (setting [21]) were -0.587% (inactive) and -0.329%, respectively.
Take `COc1ccc(Cn2ccc3ccc(C(=O)NO)cc32)cc1`: the nuclei count, normalised in test [1] (setting [3]) is 107%; in test [1] (setting [4]), 107%; in test [1] (setting [5]) it was 105%; in test [1] (setting [6]), 105%; in test [1] (setting [7]), 101%; in test [1] (setting [8]), 107%. Moreover, the nuclei count, normalised in test [1] (setting [9]) came to 99.6%; in test [1] (setting [10]) it was 98.8%; in test [1] (setting [11]), 88.9%; in test [1] (setting [12]), 95.1%. Also, the p53-positive nuclei, normalised in test [2] (setting [13]) is -0.106% (inactive); in test [2] (setting [14]), -0.0148% (inactive); in test [2] (setting [15]), -0.164% (inactive); in test [2] (setting [16]), 0.097% (inactive); in test [2] (setting [17]), -0.0788% (inactive); in test [2] (setting [18]) it was -0.0424%. Also, the p53-positive nuclei, normalised in test [2] (setting [19]) was -0.00427%; in test [2] (setting [20]) it was 0.00889%; in test [2] (setting [21]) it was -0.209%; in test [2] (setting [22]), 0.0845%.
For the compound `CCN(CC)Cc1ccc2cc(COC(=O)Nc3ccc(C(=O)NO)cc3)ccc2c1`, the figures for the nuclei count, normalised in test [1] (setting [6]) and in test [1] (setting [11]) were 39.9% and 22.6%, respectively. Also, the p53-positive nuclei, normalised in test [2] (setting [16]) is 95.7% (active); in test [2] (setting [21]), 67.1%.
As to `CCCCN(Cc1ccc(C(=O)NO)cc1)C(=O)Nc1ccccc1`, the nuclei count, normalised turned out to be 103% in test [1] (setting [3]); 99.5% in test [1] (setting [4]); 114% in test [1] (setting [5]); 118% in test [1] (setting [6]); 74.8% in test [1] (setting [7]); 109% in test [1] (setting [8]). Also, the nuclei count, normalised was 101% in test [1] (setting [9]), 99.5% in test [1] (setting [10]), 90.2% in test [1] (setting [11]) and 67.8% in test [1] (setting [12]). Also, the p53-positive nuclei, normalised is -0.143% (inactive) in test [2] (setting [13]); 0.163% (inactive) in test [2] (setting [14]); 0.295% (inactive) in test [2] (setting [15]); 0.281% (inactive) in test [2] (setting [16]); 5.72% (inactive) in test [2] (setting [17]); -0.0551% in test [2] (setting [18]). Besides, the p53-positive nuclei, normalised was -0.12% in test [2] (setting [19]), 0.226% in test [2] (setting [20]), 0.149% in test [2] (setting [21]) and 13.7% in test [2] (setting [22]).
